Most compounds without a hit are left out; they make up all but 3.9% or so of the library.
OvCa metastasis = inhibitors of ovarian cancer cell adhesion and invasion in omental model; SKOV3ip1-GFP adhesion/invasion on 3D omental model, fluorescence; Potency, µM (series often up to 45.8 µM), usual class: inhibitors; actives 0.1% (n = 46,000); further: nearly all actives have a fitted effect of over 65% in size
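Adhesion/invasion was scored as fixed GFP-labeled SKOV3ip1 cell counts (488/509 nm), normalized to DMSO and tomatine controls. Cancer cells in serum-free medium, with four compound doses (0.36-46 umol/L), sat 2 hr at RT then 16 hr at 37 C on a 48 hr fibroblast/mesothelial/ECM culture.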
FH mod = Identification of activators of human fumarate hydratase by quantitative high-throughput screening; Potency, µM (doses to about 79.9 µM), hits mostly inhibitors; actives 0.22% (n = 54,000); Fumarate hydratase, mitochondrial (Homo sapiens), P07954; FH coupled MDH/diaphorase resazurin fluorescence, 15 min; further: the screen sought activators but most active calls are inhibition curves; nearly all actives have a fitted effect of over 45% in size
NTMT1 inhibitor = blocks human N-terminal methyltransferase 1 activity. Q9BV86. NTMT1 MTase-Glo SAH luminescence, purified enzyme. Potency, µM (titrated, usually from 114 µM), most hits filed as inhibitors. actives 2.5% (n = 59,000); further: nearly all actives have a fitted effect of over 65% in size
Target sequence (Q9BV86 whole entry, looked up): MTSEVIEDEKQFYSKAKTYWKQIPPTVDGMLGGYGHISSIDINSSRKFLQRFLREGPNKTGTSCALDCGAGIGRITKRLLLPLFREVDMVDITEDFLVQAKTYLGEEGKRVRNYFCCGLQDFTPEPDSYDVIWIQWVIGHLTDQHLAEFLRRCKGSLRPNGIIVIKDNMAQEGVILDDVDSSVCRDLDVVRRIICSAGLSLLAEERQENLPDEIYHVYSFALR
DRV1 agonist = GPR32 (DRV1) agonism, beta-arrestin recruitment; CHO-K1 GPR32 beta-arrestin PathHunter luminescence, 90 min; zero percent set by DMSO-only wells; O75388; AID 1346428; activation, % at 76.9 µM; actives 2.5% (n = 48,000);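 active means activation of at least 60% and not above a set upper limit, about 1 call in 100 departs from these limits; inconclusive means activation of 40% to 60%, or above that upper limit; inactive means activation under 40%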
Target sequence (O75388 whole entry, looked up): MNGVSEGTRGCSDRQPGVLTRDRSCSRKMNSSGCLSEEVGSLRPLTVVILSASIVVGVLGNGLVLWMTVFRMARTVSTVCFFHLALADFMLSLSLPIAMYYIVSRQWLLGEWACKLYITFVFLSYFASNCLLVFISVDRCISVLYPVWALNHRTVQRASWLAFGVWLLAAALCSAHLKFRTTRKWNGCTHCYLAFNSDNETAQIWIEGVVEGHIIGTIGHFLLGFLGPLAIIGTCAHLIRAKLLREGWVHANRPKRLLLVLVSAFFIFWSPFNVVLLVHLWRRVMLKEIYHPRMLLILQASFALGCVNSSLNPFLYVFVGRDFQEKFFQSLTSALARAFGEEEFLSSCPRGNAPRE
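PathHunter beta-arrestin recruitment in CHO-K1 cells stably expressing ProLink-tagged GPR32. Cells were exposed to compound for 90 min at 37 C, then chemiluminescence was read after 1 h detection at ambient temperature; DMSO served as basal control.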
A number is an active result; – = inactive; ? = inconclusive; · = no result given; ! = repeats disagree; [ ] = another dose, or the depositor's remark. Unless noted, the call rests on the fitted dose curve; in most records, active means well fitted curve in the direction sought with a large enough effect; inconclusive means small, poorly fitted or top-dose-only effect, or another doubt; inactive means no such curve, though single readings can be large; an effect the other way counts as inactive or inconclusive.

SMILES	OvCa metastasis	FH mod	NTMT1 inhibitor	DRV1 agonist
C[C@H](CN(C)C)Oc1nc(Nc2cc3cccc(Cl)c3cn2)cnc1C#N	·	–	–	·
FC(F)(F)c1ccc(CNc2ccc(Cc3c[nH]c4ncc(Cl)cc34)cn2)cn1	·	–	–	·
CC(C)NCC(O)c1ccc(O)c(O)c1 (configuration not stated)	–	–	?	–
CC(=O)c1ccc(N2CCN(C(=O)C3CCN(S(=O)(=O)c4c(C)noc4/C=C/c4ccc(C)cc4)CC3)CC2)cc1	–	?	–	–
O=S(=O)(Nc1ccc(C2CCNCC2)cc1)c1ccc(NCc2cccc(Cl)c2O)cc1	·	·	22µM	·
CCn1c(=O)cc(SCC(=O)NCc2ccc(C)cc2)c2ccccc21	–	–	?	69
Cc1ccc(N2CCN(C(=O)c3cnc(N4CCCCC4)c4ccccc34)CC2)c(C)c1	–	–	–	–
Cc1ccccc1C(=O)OCc1cc(=O)n2c(C)csc2n1	–	–	–	75
CCOc1ccc(CNC(=O)CSc2cc(=O)n(CC)c3ccccc23)cc1	–	–	–	–
O=C(O)C1(C(=O)O)CCC1.[NH2-].[NH2-].[Pt+2]	·	?	17.8µM	–
Cc1cc(C)cc(NC(=O)c2ccc3oc(=O)c(S(=O)(=O)c4ccc(F)cc4)cc3c2)c1	–	–	–	103
Nc1nc(N)c2nc(-c3cccc(O)c3)c(-c3cccc(O)c3)nc2n1	–	–	?	·
Cc1[nH]c2ccc(C(=O)NCCc3ccccc3Cl)cc2c1C	–	–	89µM	–
COCCN1C(=O)c2[nH]nc(-c3cc(C)ccc3O)c2C1c1ccc(C(C)C)cc1 (configuration not stated)	?	–	–	–
O=S(=O)(c1cccc(Cl)c1)n1c(/C=C/c2ccccc2Cl)nc2ccccc21	–	–	6.3µM	–
C[N+]1(CC2COC(c3ccccc3)(C3CCCCC3)O2)CCCCC1 (configuration not stated)	·	–	16µM	–
COc1cc(O)cc(OC2OC(CO)C(O)C(O)C2O)c1 (configuration not stated)	·	–	–	·
CCCCCCCCCCCC1=C(O)C(=O)C=C(O)C1=O	–	–	45µM!	·
CC1OC(OC2C(CO)OC(OCC3OC(OC(=O)C45CCC(C)(C)CC4C4=CCC6C7(C)CCC(OC8OC(CO)C(O)C(OC9OC(CO)C(O)C(O)C9O)C8O)C(C)(C)C7CCC6(C)C4(C)CC5)C(O)C(O)C3O)C(O)C2O)C(O)C(O)C1OC1OC(CO)C(O)C(O)C1O (configuration not stated)	·	–[13.5 µM]	–[6.45 µM]	·
COc1ccc(CCNC(=O)c2cc3c(-c4ccc(OC)c(OC)c4)nn(C)c3s2)cc1OC	–	32µM	–	–
CC[C@]12C=CCN3CC[C@@]4(c5cc([C@@]6(C(=O)OC)C[C@H]7C[C@@H](C(C)(F)F)CN(Cc8c6[nH]c6ccccc86)C7)c(OC)cc5N(C)[C@H]4[C@@](O)(C(=O)OC)[C@@H]1OC(C)=O)[C@@H]32	·	–	–[12.6 µM]	·
C/C(=C\C(=O)C(C)C1CCC2C3=C(CCC21C)C1(C)CCC(=O)C(C)(C)C1(O)CC3)C(C)(C)O (configuration not stated)	·	–	–	·
CC(C)c1nnc(NC(=O)c2nc(SCc3ccc(F)cc3)ncc2Cl)s1	–	–	–	109
CO[C@@H](C(=O)N1Cc2[nH]nc(NC(=O)c3ccc(N4CCN(C)CC4)cc3)c2C1)c1ccccc1	13µM	–	–	·
CC1CCN(S(=O)(=O)c2nnc(NC(=O)c3cccc(Cl)c3)s2)CC1	–	–	–	69
SMILES	OvCa metastasis	FH mod	NTMT1 inhibitor	DRV1 agonist
Cc1ccc(OCCn2c(CCNC(=O)c3cccc(C#N)c3)nc3ccccc32)cc1	·	·	–	·
CC(C)C[C@H](NC(=O)[C@H](Cc1ccccc1)NC(=O)OCc1ccccc1)C(=O)C=O	·	·	–	·
CCCCC1CCC(CCCC(C)CCC(=O)O)CC1 (configuration not stated)	–	–	44.7µM	–
O[C@@H](CNC[C@H](O)[C@H]1CCc2cc(F)ccc2O1)[C@@H]1CCc2cc(F)ccc2O1	–	–	–	62.4
CC(O)(C#Cc1ccc2c(c1)N(c1nc(N)ncc1Cl)CC2)c1nccs1 (configuration not stated)	–	–	35.5µM	·
Cc1nnc(-c2ccccc2[N+](=O)[O-])n1CCCn1ccnc1	·	·	–	·
Cc1ccc(-n2ncc3c(NC4CCCCCC4)ncnc32)cc1Cl	–	?	–	–
CCC(CC)C(=O)Nc1nnc(SCc2cc(=O)c3ccccc3[nH]2)s1	–	–	?	99
Cc1cccc2nc(-c3cccnc3)c(Nc3ccc(C(C)C)cc3)n12	?	–	–	61.3
Cc1[nH]c2ccccc2c1C1(O)C(=O)N(Cc2ccccc2Cl)c2ccccc21 (configuration not stated)	?	?	–	105.1
O=C(NCc1ccncc1)C12C[C@H]3C[C@@H](C1)CC(c1ccc(Cl)cc1)(C3)C2	–	–	–	·
CC(C)NCC(O)c1ccc2ccccc2c1 (configuration not stated)	·	–	?	68
CC(C)(F)C[C@H](N[C@@H](c1ccc(-c2ccc(S(C)(=O)=O)cc2)cc1)C(F)(F)F)C(=O)NC1(C#N)CC1	–	–	–	·
CCOc1ccccc1CNC(=O)C1CCN(c2nnc(C)c3c(C)n(-c4ccc(C)cc4)nc23)CC1	7.94µM	–	?	–
O=C(Nc1cccc(-c2nn3c(=O)cc(N4CCNCC4)nc3s2)c1)c1ccon1	·	·	–	·
C[C@@H]1COCCN1c1cc(=O)n2c(n1)N(Cc1cncc(Cl)c1)[C@H](C(F)(F)F)CC2	·	–	?	·
CN[C@@H](C)C(=O)N[C@H](C(=O)N1CCC[C@H]1c1nc(C(=O)c2ccc(F)cc2)cs1)C1CCCCC1	·	·	–	·
Cc1oc(-c2ccc(Cl)cc2)nc1CN1CCC(C(=O)NCCCN2CCN(c3cccc(Cl)c3)CC2)CC1	–	?	79µM	–
COc1ccc(C=CC(=O)Nc2ccccc2C(=O)O)cc1OC	–	–	–	·
Cc1cc2c(C(C)C)c(O)c(O)c(C=O)c2c(O)c1-c1c(C)cc2c(C(C)C)c(O)c(O)c(C=O)c2c1O	–	28µM!	20µM!	–
O=C(Nc1cc(Cl)cc2c1[nH]c1cnccc12)c1cccnc1	–	–	17.8µM!	·
Cc1ccc(CC(=O)Nc2nc(-c3ccc4c(c3)CCN4C(=O)c3ccccc3C)c(C)s2)cc1C	·	·	–	·
O=S(=O)(c1ccsc1)N1CCN(c2nc(-c3cccs3)nc3ccccc23)CC1	·	·	–	·
CCCN(CCN1CCN(c2ccccc2OC)CC1)C1CCc2ncsc2C1 (configuration not stated)	·	–	?	·
CC1=C(C(=O)Nc2ccccc2Cl)C(c2ccccc2Br)N=C(Nc2nc3ccccc3o2)N1 (configuration not stated)	·	·	–	·
SMILES	OvCa metastasis	FH mod	NTMT1 inhibitor	DRV1 agonist
O=S(=O)(Nc1ccccc1)c1ccc(NCc2cccc(Cl)c2O)cc1	·	·	–	·
Cc1ccc(-n2ncc3c(NCCc4ccccc4)ncnc32)cc1	–	–	–	93.5
Cc1ccc(-n2ncc(C(=O)N3CCN(c4cccc(C)c4C)CC3)c2C2CCNCC2)c(C)c1	?	–	79µM	–
CCCCn1c(NCc2ccc(OC)cc2O)nc2ccccc21	–	–	?	70
Cc1ccc(CN2CCCn3nc(C(=O)NCCc4ccc(Cl)cc4)cc3C2=O)cc1	–	–	–	115
COC(=O)c1scc(-c2ccc(C)cc2)c1S(=O)(=O)Nc1cc(OC)c(OC)c(OC)c1	–	–	89µM	–

Screens (PubChem)
